Common to all, as to test: NCI-60 one-dose screen, 48 h (100 = growth as untreated, 0 = no growth, -100 = all killed)
One assay concerns HT29 colon. Conditions: 10 µM unless noted.
Another assay relates to SNB-75 CNS. Conditions: 10 µM unless noted.
The next assay concerns SNB-19 CNS. Conditions: 10 µM unless noted.
The test system of the next assay is U251 CNS. Conditions: 10 µM unless noted.
Another assay relates to PC-3 prostate. Conditions: 10 µM unless noted.
A further assay relates to SK-MEL-5 melanoma. Conditions: 10 µM unless noted.
A further assay concerns UACC-62 melanoma. Particulars: 10 µM unless noted.
In a further assay the test system is LOX IMVI melanoma. Conditions: 10 µM unless noted.
For another assay, the system named is SK-MEL-28 melanoma. Conditions: 10 µM.
Another assay has as its system SK-MEL-2 melanoma. Conditions: 10 µM unless noted.
The next assay has as its system EKVX NSCLC. Particulars: 10 µM unless noted.
Another assay has as its system SN12C renal. Conditions: 10 µM unless noted.
For another assay, the system named is UO-31 renal. Conditions: 10 µM unless noted.
A further assay deals with TK-10 renal. Conditions: 10 µM unless noted.
Another assay relates to ACHN renal. Particulars: 10 µM unless noted.
The test system of a further assay is CAKI-1 renal. Particulars: 10 µM unless noted.
A further assay concerns A498 renal. Conditions: 10 µM unless noted.
The test system of a further assay is CCRF-CEM leukemia. Particulars: 10 µM unless noted.
Another assay concerns MOLT-4 leukemia. Conditions: 10 µM unless noted.
For another assay, the system named is SR leukemia. Conditions: 10 µM unless noted.

SMILES strings stand for the structures. The panel holds about 83,000 compounds, 20% with a hit somewhere; the sample as a whole holds those more often.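 Note: values are percent growth. 100 is the growth of untreated cells, values between 100 and 0 indicate rising inhibition; between -100 and 0 indicates cell death.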 Unmarked numbers belong to inactive results. Calls of active or inactive are those of the source. Rule for the calls: active = growth percent below 10; inactive = the rest.

`OCCNc1nc(Nc2ccc(C3=NN(c4cc(Cl)cc(Cl)c4)C(c4ccc(C(F)(F)F)cc4)C3)cc2)nc(N2CCOCC2)n1` (stereo not drawn): the growth with HT29 colon was 55.9%; with SNB-75 CNS it was 68.4%; in the assay on SNB-19 CNS, 87.6%; in the assay on U251 CNS, 63.4%; in the assay with PC-3 prostate it was 62.9%; in the assay on SK-MEL-5 melanoma, 76%. Moreover, the growth in the assay with UACC-62 melanoma is 69.7%; with LOX IMVI melanoma it was 44.8%; in the assay on SK-MEL-28 melanoma, 81.4%; with SK-MEL-2 melanoma, 116%; in the assay with EKVX NSCLC, 71.4%; with SN12C renal, 74.8%. Further, the growth with UO-31 renal was 72%; with TK-10 renal, 114%; in the assay on ACHN renal, 56.8%; in the assay on CAKI-1 renal, 71.3%; in the assay with A498 renal, 82.4%; in the assay with CCRF-CEM leukemia, 51%. The results for the growth with MOLT-4 leukemia and with SR leukemia were 60.2% and 70.5%, respectively.

As for `CC(=O)c1ccc(NC(=O)Nc2ccc(S(=O)(=O)Nc3ccc(Cl)nn3)cc2)cc1`, the growth in the assay with HT29 colon was 111%; in the assay with SNB-75 CNS, 86.4%; in the assay on SNB-19 CNS, 95.8%; with U251 CNS, 103%; with PC-3 prostate, 104%; in the assay with SK-MEL-5 melanoma, 100%. Moreover, the growth with UACC-62 melanoma is 92%; with LOX IMVI melanoma it was 99%; with SK-MEL-28 melanoma, 107%; with SK-MEL-2 melanoma, 108%; in the assay with EKVX NSCLC it was 99%; in the assay with SN12C renal, 97.9%. Also, the growth was 78.5% in the assay with UO-31 renal; 119% in the assay with TK-10 renal; 103% in the assay with ACHN renal; 93% in the assay on CAKI-1 renal; 84% with A498 renal; 116% with CCRF-CEM leukemia. The growth in the assay with MOLT-4 leukemia was 104%; in the assay on SR leukemia, 117%.

Regarding `CNC(=O)c1cc(Oc2ccc(CC(=O)Nc3cc(C(C)(C)C)cn3C)cc2)ccn1`, the growth with HT29 colon is 88%; in the assay with SNB-75 CNS, 52.4%; in the assay on SNB-19 CNS it was 69.9%; in the assay with U251 CNS it was 88.6%; in the assay on PC-3 prostate it was 75.9%; with SK-MEL-5 melanoma, 8.83% (active). For the same compound, the growth was 62.9% in the assay with UACC-62 melanoma; 67% with LOX IMVI melanoma; 79.8% in the assay on SK-MEL-28 melanoma; 67.1% in the assay with SK-MEL-2 melanoma; 75.6% with EKVX NSCLC; 68.5% with SN12C renal. Also, the growth in the assay on UO-31 renal is 87.4%; with TK-10 renal it was 108%; in the assay with ACHN renal it was 66.7%; with CAKI-1 renal, 56%; with A498 renal it was 53.9%; in the assay with CCRF-CEM leukemia, 74%. For the same compound, the growth in the assay on MOLT-4 leukemia is 69.6%; in the assay on SR leukemia, 75.5%.

On to `CC(=O)c1ccc(Nc2nc(NCCO)nc(Nc3ccc(Cl)cc3)n2)cc1`, for which the growth in the assay with HT29 colon is 96.8%; in the assay with SNB-75 CNS, 77.5%; with SNB-19 CNS, 92.4%; with U251 CNS it was 99.7%; in the assay with PC-3 prostate, 90.5%; in the assay on SK-MEL-5 melanoma it was 74.9%. For the same compound, the growth is 78% in the assay on UACC-62 melanoma; 87.9% in the assay with LOX IMVI melanoma; 95.2% in the assay with SK-MEL-28 melanoma; 95.2% with SK-MEL-2 melanoma; 80.2% with EKVX NSCLC; 95.8% in the assay with SN12C renal. The growth with UO-31 renal is 81.3%; with TK-10 renal it was 108%; with ACHN renal it was 87.8%; in the assay with CAKI-1 renal, 92.1%; with A498 renal, 72.9%; in the assay with CCRF-CEM leukemia, 89.4%. The growth with MOLT-4 leukemia was 83.9%; in the assay with SR leukemia it was 64.7%.

With `COc1cc(C=C2C(=O)N(C)C(=O)N(C)C2=O)cc(CN2CCCCC2)c1O`, the growth in the assay on HT29 colon is 103%; in the assay on SNB-75 CNS, 89.8%; with SNB-19 CNS, 92.6%; in the assay with U251 CNS, 99.6%; in the assay on PC-3 prostate, 105%; in the assay on SK-MEL-5 melanoma, 100%. For the same compound, the growth in the assay with UACC-62 melanoma was 96.8%; in the assay with LOX IMVI melanoma, 98.7%; with SK-MEL-28 melanoma, 102%; with SK-MEL-2 melanoma it was 102%; in the assay on EKVX NSCLC it was 104%; in the assay with SN12C renal it was 94%. For the same compound, the growth is 75.4% in the assay on UO-31 renal; 103% with TK-10 renal; 95.9% in the assay on ACHN renal; 92.4% in the assay on CAKI-1 renal; 98.7% with A498 renal; 109% in the assay with CCRF-CEM leukemia. Besides, the growth was 98.2% in the assay with MOLT-4 leukemia and 94.4% in the assay on SR leukemia.

In the case of `CN1C(=O)N(C)C2Nn3c(s/c(=C4\C(=O)N(CCc5ccccc5)c5ccccc54)c3=O)=NC21` (stereo not drawn), the growth was 38.4% in the assay with HT29 colon; 48.2% with SNB-75 CNS; 85.7% in the assay on SNB-19 CNS; 77.8% in the assay with U251 CNS; 44.4% in the assay with PC-3 prostate; 27.4% in the assay on SK-MEL-5 melanoma. Moreover, the growth is 44.7% in the assay on UACC-62 melanoma; 54.8% with LOX IMVI melanoma; 76.4% in the assay on SK-MEL-28 melanoma; 69.3% with SK-MEL-2 melanoma; 58% in the assay on EKVX NSCLC; 74.3% in the assay on SN12C renal. For the same compound, the growth was 62.9% in the assay on UO-31 renal; 70.5% in the assay on TK-10 renal; 59.3% with ACHN renal; 49.2% in the assay with CAKI-1 renal; 70.3% in the assay with A498 renal; 53.1% in the assay with CCRF-CEM leukemia. Moreover, the growth with MOLT-4 leukemia was 70.8%; in the assay with SR leukemia it was 30.4%.

On to `OC(c1ccccc1)c1nnc(SCc2ccccc2)n1Cc1ccccc1` (stereo not drawn), for which the growth with HT29 colon was 103%; with SNB-75 CNS, 76.3%; in the assay with SNB-19 CNS it was 79.7%; in the assay with U251 CNS, 87.5%; in the assay with PC-3 prostate, 87.6%; in the assay on SK-MEL-5 melanoma it was 96.7%. Also, the growth was 69.1% in the assay with UACC-62 melanoma; 98.7% with LOX IMVI melanoma; 100% in the assay on SK-MEL-28 melanoma; 84.3% with SK-MEL-2 melanoma; 102% with EKVX NSCLC; 89.7% with SN12C renal. Moreover, the growth in the assay on UO-31 renal is 67.7%; with TK-10 renal, 103%; in the assay with ACHN renal, 86.9%; with CAKI-1 renal, 97%; in the assay on A498 renal, 90.1%; with CCRF-CEM leukemia it was 75.4%. Besides, the growth in the assay on MOLT-4 leukemia was 99.9%; with SR leukemia, 42.5%.

As to `O=C(c1nc2ccccc2[nH]1)C1C(c2ccc(F)cc2)C2CC3CCCCC3N2[C@@]12C(=O)Nc1ccc(Cl)cc12` (stereo partly drawn), the growth in the assay with HT29 colon is 24.9%; in the assay with SNB-75 CNS, 36.7%; in the assay with SNB-19 CNS, 54.1%; in the assay on U251 CNS, 51.2%; in the assay on PC-3 prostate, 35.4%; in the assay with SK-MEL-5 melanoma it was 47.3%. Besides, the growth in the assay with UACC-62 melanoma is 55.1%; in the assay on LOX IMVI melanoma it was 46%; in the assay on SK-MEL-28 melanoma it was 61%; in the assay on SK-MEL-2 melanoma, 65.8%; with EKVX NSCLC it was 39.5%; in the assay with SN12C renal, 52%. For the same compound, the growth is 30.9% in the assay with UO-31 renal; 72.9% with TK-10 renal; 43.1% in the assay with ACHN renal; 54.8% with CAKI-1 renal; 33.3% in the assay on CCRF-CEM leukemia; 11.4% with MOLT-4 leukemia.
